Source: PubChem BioAssay
Sampled rows, rich in hits. Any-hit rate of the full collection: about 0.38%.
Rac1 act GTP bind: modulators of GTP binding to human Rac1 activated mutant; percent activity (GTP binding), % at 10 µM; GST-Rac1 activated beads, fluorescent GTP binding, flow cytometry; actives lie on both sides; 100% means binding = to untreated wells; actives 0.11% (n = 190,000); P63000;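 active = GTP binding at least 20 percentage points away from the 100% baseline, in either direction, so actives lie on both sides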
Rab7 wt GTP bind: dog Rab7 wildtype GTP binding, inhibitors and activators. GST-Rab7 beads, fluorescent GTP binding, flow cytometry; actives lie on both sides; untreated = 100%, excess cold GTP = 0%. GTP binding activity (percent of control), % at 10 µM. actives 0.055% (n = 190,000). AID 758;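 active = fluorescent GTP binding to Rab7 beads changed by at least 20 points from the 100% baseline, either direction, mostly lower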;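 also: median green fluorescence of bound Bodipy-FL-GTP per Rab7 bead population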
Cdc42 wt GTP: modulators (inhibitors or activators) of GTP binding to human Cdc42 wildtype; P60953; percent activity (GTP binding), % at 10 µM; GST-Cdc42 beads, Bodipy-GTP binding, flow cytometry; actives lie on both sides; AID 761; actives 0.2% (n = 190,000);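 active = percent activity GTP binding at least 20 points away from the 100% baseline, either down as inhibitor or up as activator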;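 also: median bead fluorescence of bound Bodipy-FL-GTP at 100 nM; 0% = excess unlabeled GTP control and 100% = no compound control; below 100% means less GTP binding so inhibitor and above means activator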
Target sequence (P60953 whole entry, looked up): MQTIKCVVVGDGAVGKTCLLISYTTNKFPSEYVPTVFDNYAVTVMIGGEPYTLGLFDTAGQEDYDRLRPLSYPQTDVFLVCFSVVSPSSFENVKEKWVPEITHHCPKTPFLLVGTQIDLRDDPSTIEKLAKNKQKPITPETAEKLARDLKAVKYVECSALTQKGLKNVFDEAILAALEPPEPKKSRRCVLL
HRas wt GTP: changes GTP binding to wildtype human HRas. P01112. GST-Ras wt beads, Bodipy-FL-GTP binding, flow cytometry; actives lie on both sides. GTP binding activity, % at 10 µM. actives 0.14% (n = 190,000);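 active = GTP binding activity at least 20% away from the 100% baseline, either lowered as inhibitor or raised as activator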;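 also: 0% = unlabeled GTP competition control and 100% = no-compound control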
Target sequence (P01112 whole entry, looked up): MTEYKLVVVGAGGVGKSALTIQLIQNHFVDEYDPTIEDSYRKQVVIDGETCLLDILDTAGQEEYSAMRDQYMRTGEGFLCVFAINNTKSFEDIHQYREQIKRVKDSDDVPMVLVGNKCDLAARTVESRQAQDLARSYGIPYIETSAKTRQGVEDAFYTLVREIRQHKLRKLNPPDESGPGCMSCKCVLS
Rac1 wt GTP bind: alters GTP binding to wildtype human Rac1. P63000. GST-Rac1 beads, fluorescent GTP binding, flow cytometry; actives lie on both sides; 0 = cold GTP competed, 100 = untreated. GTP binding activity (% of control), % at 10 µM. actives 0.27% (n = 190,000);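 active = GTP binding activity at least 20 points away from the 100% control level, either lower or higher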
Rab2A wt mod: changes GTP binding to wildtype dog Rab2A, up or down; GTP binding activity, % at 10 µM; AID 760; actives 0.19% (n = 190,000); GST-Rab2 wt beads, Bodipy-GTP binding, flow cytometry;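 active = GTP binding activity at least 20 points away from 100%, either lowered or raised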;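 also: 0% = beads with excess unlabeled GTP and 100% = no-compound control corrected for plate trend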
An asterisk follows results filed as active; [ ] = another dose, or the depositor's remark.

SMILES | Rac1 act GTP bind | Rab7 wt GTP bind | Cdc42 wt GTP | HRas wt GTP | Rac1 wt GTP bind | Rab2A wt mod
O=C(O)c1ccc(Nc2nc(-c3cc4ccccc4oc3=O)cs2)cc1O | 88 | 94 | 84 | 87 | 79* | 87
CC1CCCCC1NC(=O)COC(=O)CNC(=O)c1cccc(F)c1 (centres undefined) | 90 | 98 | 91 | 92 | 92 | 94
CCOC(=O)c1cnc2nc(C)nn2c1N | 95 | 100 | 92 | 97 | 95 | 99
Cc1cc2[nH]c3c(c[n+](C)c4ccccc34)c2cc1C | 94 | 94 | 85 | 87 | 76* | 87
CCCCNC(=O)c1cc([N+](=O)[O-])[nH]n1 | 108 | 104 | 108 | 106 | 127*[activator] | 104
CC(=O)Nc1nc(C2CC2)cc(-c2ccccc2)c1C#N | 94 | 92 | 98 | 96 | 95 | 95
Nc1[nH]nc2ncc3cc4ccccc4nc3c12 | 83 | 88 | 80 | 85 | 68* | 82
COc1ccccc1NC(=S)N(Cc1ccco1)Cc1cc2cc(C)ccc2[nH]c1=O | 99 | 96 | 96 | 97 | 97 | 98
NC(N)=NS(=O)(=O)c1ccc(NC(=S)NC(=O)c2ccc3c(c2)OCO3)cc1 | 105 | 100 | 109 | 111 | 123*[activator] | 114
O=C(NC1CCCCC1)c1cc([N+](=O)[O-])[nH]n1 | 108 | 109 | 111 | 111 | 127*[activator] | 109
COc1ccccc1Oc1ccccc1C(=O)O | 119 | 112 | 122*[activator] | 114 | 130*[activator] | 116
Cc1cccc(Nc2nc(NCc3ccco3)c3ccccc3n2)c1 | 85 | 79* | 84 | 85 | 88 | 72*
Cc1ccc(CSc2nnc(-c3ccccc3N)c(=O)[nH]2)cc1 | 100 | 97 | 102 | 98 | 120*[activator] | 98
Cc1cccc(-c2nnc(NC(=O)c3ccc(N4C(=O)CCC4=O)cc3)s2)c1 | 101 | 101 | 107 | 105 | 113 | 103
CCOc1cnn(Cc2ccccc2)c(=O)c1SCc1ccccc1 | 101 | 103 | 101 | 103 | 105 | 101
COc1ccc(NC(=O)CC2S/C(=N\c3nccs3)N(C)C2=O)cc1 (centres undefined) | 99 | 100 | 102 | 97 | 100 | 101
COc1ccc(-n2c(NC(=O)c3ccc(Br)o3)c(C#N)c3nc4ccccc4nc32)cc1 | 79* | 85 | 77* | 81 | 79* | 79*
O=C(N/N=C/c1ccc([N+](=O)[O-])o1)c1cn(-c2ccccc2)nc1-c1ccc(Cl)cc1 | 86 | 98 | 81 | 81 | 79* | 82
Cc1ccc(N=Nc2c(N)[nH]n3c(=O)cc(C)nc23)cc1 | 88 | 92 | 88 | 87 | 75* | 81
O=C1CC(C2CCCO2)C(=O)N1c1ccc(Cl)c(Cl)c1 (centres undefined) | 93 | 101 | 97 | 99 | 98 | 98
O=c1c2ccccc2nc2ccc(NCc3ccco3)nn12 | 92 | 93 | 87 | 82 | 93 | 79*
COCCNC(=S)N/N=C(\C)c1cccc(OC)c1 | 95 | 106 | 95 | 98 | 98 | 98
N#C/C(=C\c1ccncc1)c1nc2ccccc2[nH]1 | 35* | 26* | 41* | 43* | 31* | 42*
Cc1ccc(C)c(N(CC(N)=O)S(C)(=O)=O)c1 | 71* | 78* | 75* | 74* | 67* | 72*
Cc1cn2c(nc(=O)c3cccnc32)s1 | 89 | 92 | 85 | 86 | 76* | 83
SMILES | Rac1 act GTP bind | Rab7 wt GTP bind | Cdc42 wt GTP | HRas wt GTP | Rac1 wt GTP bind | Rab2A wt mod
COc1cccc(C2CC(c3ccccc3OC)n3ncnc3N2)c1 (centres undefined) | 98 | 100 | 98 | 100 | 107 | 99
O=C(NCCc1c[nH]c2ccccc12)c1cccc(S(=O)(=O)Nc2ccccc2Cl)c1 | 89 | 88 | 93 | 83 | 80 | 79*
Nc1nn2c(-c3ccccc3)cc(=O)[nH]c2c1N=Nc1ccc(Br)cc1 | 76* | 85 | 75* | 82 | 76* | 75*
O=C(NC1CCCCC1)c1noc2c1CCCCC2 | 102 | 105 | 114 | 109 | 120*[activator] | 110
COc1ccc(-c2csc(NC(=O)Cc3cccc4ccccc34)c2C(=O)O)cc1 | 82 | 81 | 76* | 78* | 70* | 75*
COc1ccc(CC(=O)OCc2nnc(-c3ccccc3)o2)cc1 | 84 | 90 | 85 | 86 | 88 | 85
COc1ccc(C(=O)/C=C/Nc2ccc(S(=O)(=O)Nc3nc(C)cc(C)n3)cc2)cc1OC | 87 | 92 | 89 | 91 | 79* | 88
COc1cc2[nH]c(=S)nc(NCc3ccccn3)c2cc1OC | 88 | 95 | 83 | 83 | 76* | 82
CNc1c([N+](=O)[O-])cnn1-c1cccc(Cl)n1 | 96 | 97 | 92 | 95 | 95 | 96
CCCc1nc2c(nnn2Cc2ccccc2Cl)c(=O)[nH]1 | 90 | 99 | 92 | 92 | 94 | 94
O=C(CN1CCN(c2ccc(F)cc2)CC1)NC(=O)NCc1ccco1 | 99 | 102 | 101 | 102 | 108 | 98
O=C(CCc1nnc(-c2ccc3c(c2)OCO3)o1)N1CCC(c2ccc(F)cc2)C1 (centres undefined) | 79* | 96 | 81 | 87 | 88 | 82
O=C(CCCCCNC(=O)c1ccccc1)N=Nc1c(O)[nH]c2c(Br)cc(Br)cc12 | 90 | 112 | 92 | 97 | 99 | 98
Cc1ccccc1-c1nnc(NC(=O)c2ccc(N3C(=O)CCC3=O)cc2)s1 | 104 | 104 | 109 | 106 | 130*[activator] | 106
CCOC(=O)c1c(NC(=O)C(=O)N/N=C/c2ccc(OCC)cc2)sc2c1CCCCC2 | 99 | 97 | 97 | 102 | 104 | 99
Oc1ccc(NC(=S)N=Nc2c(O)[nH]c3ccccc23)cc1 | 86 | 101 | 71* | 77* | 70* | 75*
COCCNC(=S)Nc1cc(OC)c(OC)cc1C#N | 80 | 86 | 60* | 67* | 57* | 59*
O=C1/C(=C\c2cccnc2)Sc2ccccc21 | 88 | 90 | 72* | 90 | 84 | 89
